The values below come from article PMC12136788.

Residue numbers refer to the chain shown, from its start. Whole data set: some 5,800 sequences, median “enrichment r” near 0.68, cut for the highest 2% near 11. Shown is part of a subset that was picked to be rich in the highest values.

B1: chr20:3933335:3933436:-|3pUTR|ENSG00000101236|msi1|total|mutant (ssRNA)
RNA: GGGAGUUCUACAGUCCGACGAUCUUACAACACCUGCUAUCAAAUCAUCUAAGCUGAAAACAUGAGAUGCGCUUGGAAAGGCCCCGUCAGAAGCCAUUUCCUCUUAUCAUUUCCCUCUCCUAUGCACCAGUAAGGCCCGUCCAGCAACAGAGGAUUGAGCAUCA
B2: chr7:103374401:103374592:-|CDS|ENSG00000170615|control|control|control (ssRNA)
RNA: GGGAGUUCUACAGUCCGACGAUCCCUGCCCUAUGGGAGCUGCUGUUCCACAGCAUUCAUGAUGCAGUUUUAGGCAGCCAACUUAGAGAGGCACUUGCUGAACAGGAAGCCUCGGCUCCCCCUUCCCAGGAGGACUUGGAGCCCCAACAGAGGAUUGAGCAUCA
B3: chr22:21921976:21922077:-|3pUTR|ENSG00000100034|msi1|FALSE|unique (ssRNA)
RNA: GGGAGUUCUACAGUCCGACGAUCGACUGCAGUGGGCUCGGAUAGGCCCAUUGAGGUUUUUAGAAAAGCAGGAUUUGUUUUGUUAGGGAGGCAUGAUUUUGGUGAGAUCUUUCUGGAAGAGUUUUCCGCCUCUUUGUGAUGCUGCAACAGAGGAUUGAGCAUCA
B4: chr1:228494639:228494729:+|3pUTR|ENSG00000168159|msi1_unk|FALSE|overlapping (ssRNA)
RNA: GGGAGUUCUACAGUCCGACGAUCGCCAUCGUGUCUCAUCUUGCUGUUAUCUCUAGCUCUUUCCCUCCUCCCAUUUCCUUUAGUAGUUGAAUUUUGCAAAGCUUGUAGCAGUAGCUCAGUUGCCUGCAGCAUCCUUGUGUGUAGCAACAGAGGAUUGAGCAUCA
B5: chr11:64204363:64204470:+|3pUTR|ENSG00000168439|unk|FALSE|unique (ssRNA)
RNA: GGGAGUUCUACAGUCCGACGAUCGCCCUCGAGUUCCAUGUCUCUUUCCCCUGCCCCUAGUUGCUGUCUCGGCUGCUCUCCCAUAGUUGGUUUUUUUUUUAUUUGGGGCAGUGGGCAUGUUAUGGGGAGGGGAGGGGGUUCUUCCAACAGAGGAUUGAGCAUCA
B6: chr1:88684422:88684524:+|5pUTR|ENSG00000065243|unk|FALSE|unique (ssRNA)
RNA: GGGAGUUCUACAGUCCGACGAUCUCGAUGAACCGGACGGAAUAAGCCGCGCCUCCAGCAGGGGCUGCGCCUCCAUGAAUCCCUAGUUGUUUUUUUUUUUUUCUUUCUCUCCCCUCUCCUCACCCCCACCCCGAGCCCCGUCCCCAACAGAGGAUUGAGCAUCA
B7: chr17:58090057:58090109:+|3pUTR|ENSG00000264364|msi1_unk|FALSE|overlapping (ssRNA)
RNA: GGGAGUUCUACAGUCCGACGAUCGGGUAGGAUUAGCUUGAAUCUUUUUUUUCUUUACAUUUUUCUCCUGUCUGCUCCCUGCUUAGCCCUCAGUUUCCUCAUUCCUCUGGAGUUCUCUUAGAGCAGCCCCUGUUGUUAGUUGGCCAACAGAGGAUUGAGCAUCA
B8: chr5:97028609:97028710:+|3pUTR|ENSG00000113441|msi1|FALSE|bound_elsewhere (ssRNA)
RNA: GGGAGUUCUACAGUCCGACGAUCUUGCAAAAGCCAAGGUAAAGCCAGGAUCGCUGCCAAGUUGUUUGCACUCUUUGGAGUUCUAGUUAGCUCAGGGCCUGACUGUAUUUUUCAUCCAUCUUUUCUGAAGUGUCUUUGGGCAGUCAACAGAGGAUUGAGCAUCA
B9: chr14:75134463:75134564:-|3pUTR|ENSG00000170348|msi1|FALSE|unique (ssRNA)
RNA: GGGAGUUCUACAGUCCGACGAUCCUGUUUGGACUAUGUUUUCUUUUCUUCUCCCACUUGCUCAGCAGCUUGGGCUUCCAUUCUAGUUCUUUUACCAAGAUUUUUGUGUGACCAUGUUGACUUCAUUUGGAUUGCCCUCUUUCACAACAGAGGAUUGAGCAUCA
B10: chr11:134247321:134247422:+|3pUTR|ENSG00000151502|unk|FALSE|unique (ssRNA)
RNA: GGGAGUUCUACAGUCCGACGAUCCCUUUUCAGAGCAUGAGGUCAGGCUCUGUAUCCCUCCUUUUCCUAGCUGAUAUUCUAACUAGAAGCAUUUGUCAAUUCCUUUGCCUCCCAACUGACAACACACGUUCAUUUUCCAACCUUCAACAGAGGAUUGAGCAUCA
B11: chr16:87831719:87831834:-|3pUTR|ENSG00000103257|msi1_unk|total|mutant (ssRNA)
RNA: GGGAGUUCUACAGUCCGACGAUCCCUGCGUUUGGAGGCCCCUGGGCUCUCACCCAGUCCCCACCCGCCUGCAGAGAGGGAACCCGGGCACCCCUUGUUUCUGUUGUUCCCGUGAAUUUUUUUCGCUAUGGGAGGCAGCCGAGGCAACAGAGGAUUGAGCAUCA
B12: chr1:88684422:88684524:+|5pUTR|ENSG00000065243|unk|total|mutant (ssRNA)
RNA: B6 RNA with U83C, A84C
B13: chr8:100258838:100258944:-|CDS|ENSG00000034677|unk|FALSE|unique (ssRNA)
RNA: GGGAGUUCUACAGUCCGACGAUCAGUGAAUUUGAGGCUCCAUCCCUCAGUGACAGUAUGCCUUCUGUAGCAGAUUCUCACUCUAGUCAUUUUUCUGAAUUUAGUUGUUCUGACCUAGAAAGCAUGAAAACUUCUUGUAGUCAUCAACAGAGGAUUGAGCAUCA
B14: chr1:180885099:180885158:+|3pUTR|ENSG00000143324|msi1_unk|FALSE|overlapping (ssRNA)
RNA: GGGAGUUCUACAGUCCGACGAUCAGCUGAAGCUAUGCCUUAUUAUGCAUCCACAUGUAUGGUCCCUGUAGCGUGACCUUUACUAGCUCUGAAUCAGAAGACAGAGCUAUUUCAGAGGCUCUGUGUGCCCUCACUAGAUAGUUUCAACAGAGGAUUGAGCAUCA

The target of this test is T1, UNK ZnF1-6 (called full-length) (human, UniProt Q9C0B0 30-357).
T1 sequence: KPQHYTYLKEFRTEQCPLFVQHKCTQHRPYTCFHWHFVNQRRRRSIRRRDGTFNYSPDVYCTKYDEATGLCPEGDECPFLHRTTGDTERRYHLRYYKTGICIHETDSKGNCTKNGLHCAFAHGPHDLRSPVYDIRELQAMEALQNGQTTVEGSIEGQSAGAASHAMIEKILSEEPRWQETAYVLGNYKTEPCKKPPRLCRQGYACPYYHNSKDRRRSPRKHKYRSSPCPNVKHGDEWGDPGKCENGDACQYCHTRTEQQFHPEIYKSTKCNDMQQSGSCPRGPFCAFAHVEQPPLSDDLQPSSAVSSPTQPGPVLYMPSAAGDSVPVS
Briefly: nsRBNS (natural sequence RNA bind-n-seq); RBNS binding buffer (assumed for nsRBNS): 25 mM Tris pH 7.5, 150 mM KCl, 3 mM MgCl2, 0.01% Triton X-100, 500 ug/ml BSA, 20 U/ml SUPERase-In, 4 C; UNK is unkempt and MSI1 is Musashi-1; names of the RNAs are library labels; protein concentration not given here; high values mean tight binding.
Regarding B1, the binding signal stood at 0.525 enrichment R.
To B2 belongs 0.733 enrichment R; to B3, 0.813 enrichment R; to B4, 14.7 enrichment R.
To B5 belongs 20.5 enrichment R; to B6, 39 enrichment R; to B7, 4.34 enrichment R.
Molecule B8 yielded a binding signal of 0.475 enrichment R.
To B9 belongs 0.995 enrichment R; to B10, 2.72 enrichment R; to B11, 0.698 enrichment R.
To B12 belongs 3.43 enrichment R.
With B13, the binding signal stood at 13.2 enrichment R.
B14 displayed a binding signal of 2.64 enrichment R.
